The campaign covered roughly 310,000 compounds. About 14,000 (4.5%) showed an effect of 50% or more. The effect is printed as a negative number. This excerpt belongs to a sample that is enriched for strong results.
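Also: peak tail current of the secondary pulse compared with the same well before compound.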

The target in this experiment is human ether-à-go-go-related gene (hERG) potassium channel (human, UniProt Q12809). As to the kind of experiment: primary screen, population patch clamp on CHO cells stably expressing hERG; higher = less effect of the substance.
Sequence of human ether-à-go-go-related gene (hERG) potassium channel (Q12809 whole entry, looked up): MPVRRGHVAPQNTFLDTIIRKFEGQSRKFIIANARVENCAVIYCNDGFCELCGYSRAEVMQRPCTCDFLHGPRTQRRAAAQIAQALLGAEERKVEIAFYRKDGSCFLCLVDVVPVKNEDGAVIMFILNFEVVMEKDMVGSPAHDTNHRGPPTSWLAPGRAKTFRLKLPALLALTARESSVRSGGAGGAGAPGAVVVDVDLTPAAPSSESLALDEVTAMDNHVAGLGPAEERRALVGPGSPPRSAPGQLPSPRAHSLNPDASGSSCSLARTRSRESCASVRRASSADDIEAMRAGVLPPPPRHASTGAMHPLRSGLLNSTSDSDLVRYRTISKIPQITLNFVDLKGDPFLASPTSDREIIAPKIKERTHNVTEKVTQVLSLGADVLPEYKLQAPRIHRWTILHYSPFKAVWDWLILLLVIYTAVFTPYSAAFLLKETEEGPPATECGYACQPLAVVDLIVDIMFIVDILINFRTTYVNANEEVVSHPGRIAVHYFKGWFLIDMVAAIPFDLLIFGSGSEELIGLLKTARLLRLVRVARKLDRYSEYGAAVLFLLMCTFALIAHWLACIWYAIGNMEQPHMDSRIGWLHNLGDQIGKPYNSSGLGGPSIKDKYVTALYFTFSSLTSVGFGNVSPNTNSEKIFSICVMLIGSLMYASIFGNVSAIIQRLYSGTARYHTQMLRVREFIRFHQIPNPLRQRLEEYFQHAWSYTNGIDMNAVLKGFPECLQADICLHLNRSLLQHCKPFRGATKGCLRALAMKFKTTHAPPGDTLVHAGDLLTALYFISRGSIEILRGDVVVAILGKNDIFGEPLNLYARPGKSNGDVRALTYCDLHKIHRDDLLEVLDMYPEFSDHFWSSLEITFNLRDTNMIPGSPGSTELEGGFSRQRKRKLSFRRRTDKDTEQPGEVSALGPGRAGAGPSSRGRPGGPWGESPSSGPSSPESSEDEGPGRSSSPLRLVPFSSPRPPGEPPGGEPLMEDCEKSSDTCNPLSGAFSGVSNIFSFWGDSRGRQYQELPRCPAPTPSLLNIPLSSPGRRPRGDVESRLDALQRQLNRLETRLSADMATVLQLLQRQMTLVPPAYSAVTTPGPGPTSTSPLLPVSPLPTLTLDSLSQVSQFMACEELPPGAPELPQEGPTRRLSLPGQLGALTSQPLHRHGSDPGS
With `CC(C)Oc1ccccc1C1Nc2ccccc2C(=O)N1c1ccc2c(c1)OCCO2` (stereo not shown), the “hERG current change (%, negative = inhibition) at 10uM” value was 3.43%. Consider `COC(=O)[C@H]1[C@H]2C[C@H]3c4[nH]c5ccccc5c4CCN3C[C@@H]2CC[C@@H]1O`, for which the “hERG current change (%, negative = inhibition) at 10uM” value was -12.5%. Consider `CCCn1c(CN2CCN(C(=O)OCC)CC2)nc2cc([N+](=O)[O-])ccc21`, for which the “hERG current change (%, negative = inhibition) at 10uM” value was -64%. With `CN(Cc1cnn(C)c1)C(=O)C1CCC(=O)N(Cc2cccc(F)c2)C1` (stereo not shown) the figure was -49.8%; with `CCOc1ccc(NC(=O)CN(C)S(=O)(=O)c2ccc(-c3ccc(=O)[nH]n3)s2)cc1`, 2.54%. To `O=C(Cn1ncc2c(=O)oc3ccccc3c21)N1CCN(C(=O)c2ccco2)CC1` belongs -73.6%; to `O=C1CN(C(=O)c2ccccc2F)C(c2ccc(F)cc2)c2cc(F)ccc2N1` (stereo not shown), -11.7%; to `Cc1n[nH]c(=S)n1-c1cccc(Cl)c1`, 19.7%. Regarding `CN1CCN(C(=O)c2c(NC(=O)c3ccco3)sc3c2CCC(C(C)(C)C)C3)CC1` (stereo not shown), the “hERG current change (%, negative = inhibition) at 10uM” value was -69.5%. To `CCOC(=O)C1CCN(CCC(=O)Nc2ccc(C)c(C)c2)CC1` belongs -54.2%; to `CCNC(=S)NNC(=O)c1nn(C)c(C)c1Cl`, 19%. With `Cc1cc(C)c(NC(=O)c2cccc3c2C(=O)N(C2CCCCC2)C3)c(C)c1` the figure was -11%; with `CC(CN1CCOCC1)OC(=O)/C=C/c1ccccc1.Cl` (stereo not shown), 10.1%; with `Cc1cc(C)nc(SCC(=O)Nc2ncc3c(n2)CC(C)(C)CC3=O)n1`, -13.1%. As to `NC(=O)N/N=C/c1cc(Br)ccc1OCC(=O)NCc1ccccc1`, the “hERG current change (%, negative = inhibition) at 10uM” value is listed as -6.43%. To `O=C(c1cn(-c2ccccc2)nc1-c1ccccc1)N1CCOCC1` belongs -4.6%; to `CCOc1ccc(-n2c(SCC(=O)OC)nc3sc4c(c3c2=O)CCN(C)C4)cc1`, -0.924%. Turning to `CC1CCCN(c2nc(NCc3ccco3)nc(N)c2[N+](=O)[O-])C1` (stereo not shown), the “hERG current change (%, negative = inhibition) at 10uM” value was -54.3%. With `O=C(Nc1cccc(-c2cscn2)c1)C1CCN(Cc2ccc(CO)o2)CC1` the figure was -3.02%. With `O=C(Cc1ccccn1)c1ccc(O)cc1O`, the “hERG current change (%, negative = inhibition) at 10uM” value is listed as 21.5%. Take `Cc1c(C)n2c(SCC(=O)NC3CCCCC3)nnc2[nH]c1=O`: the “hERG current change (%, negative = inhibition) at 10uM” value was -8.13%. To `C/C(=N\N1C(C)CCCC1C)c1ccccc1O` (stereo not shown) belongs 14.1%; to `CCOC(=O)N1CCC(NS(=O)(=O)c2ccc(C#N)cc2)CC1`, -2.64%; to `Cc1ccc(OCCn2c(C)nc3ccccc32)cc1`, 3.94%. On to `Cl.OC(COc1ccc(Cl)c2ccccc12)CN1CCN(c2ccccn2)CC1` (stereo not shown), for which the “hERG current change (%, negative = inhibition) at 10uM” value is on record as -21.9%. Consider `COc1ccc(CCNC(=O)C2CCN(C(=O)c3cccc(Cl)c3)CC2)cc1OC`, for which the “hERG current change (%, negative = inhibition) at 10uM” value amounted to 11.5%.

On to `CCOC(=O)C1(Cc2cccc(OC)c2)CCN(Cc2ccon2)CC1`, for which the “hERG current change (%, negative = inhibition) at 10uM” value turned out to be 1.68%. With `CCCCNC(C(=O)Nc1ccc([N+](=O)[O-])cc1Br)c1ccccc1` (stereo not shown) the figure was 5.72%; with `CCN(Cc1ccncc1)C(=O)c1cccs1`, 2%; with `CCOC(=O)C1(Cc2cccc(OC)c2)CCCN(Cc2nccn2CC)C1` (stereo not shown), -30.8%. As for `Cc1cc(C)nc(SCc2nnc(SCC(N)=O)n2Cc2ccco2)n1`, the “hERG current change (%, negative = inhibition) at 10uM” value was -7.19%. For `Cc1ccc(CNC(=O)CCN2C(=O)[C@@H]3Cc4ccccc4CN3C2=O)cc1`, the “hERG current change (%, negative = inhibition) at 10uM” value is -40.5%.

Turning to `c1ccc(Nc2nc(N3CCNCC3)nc(N3CCOCC3)n2)cc1`, the “hERG current change (%, negative = inhibition) at 10uM” value is on record as -43%.

Take `N#Cc1ccccc1S(=O)(=O)N1CCC(C(=O)NCc2ccccc2CN2CCCC2)CC1`: the “hERG current change (%, negative = inhibition) at 10uM” value is -69.1%. For the compound `Cc1cc(N2CCCC(C(=O)Nc3cccc(Cl)c3)C2)n2ncnc2n1` (stereo not shown), the “hERG current change (%, negative = inhibition) at 10uM” value is given as -38%. As for `CC(=O)c1ccc(NC(=O)CN(C)CC(=O)Nc2cccc(F)c2)cc1`, the “hERG current change (%, negative = inhibition) at 10uM” value was -18.5%. To `Cc1cc(C)c2c(c1)c(C)cc1nnc(SCC(=O)NCc3ccco3)n12` belongs -8.05%; to `COc1ccc(C(=O)C2CCCN(Cc3cnc(C)s3)C2)c(OC)c1` (stereo not shown), -42.3%; to `O=C(O)C(=O)O.O=C(c1ccccc1)c1ccc(OCC(O)CNCc2cccc(Cl)c2)cc1` (stereo not shown), -60.3%. To `Cc1cccc2cc(CN(Cc3ccccc3)C(=S)NCCCN(C)C)c(=O)[nH]c12` belongs -38%; to `CC(CN1CCC(n2nccc2NC(=O)CCCc2ccccc2)CC1)c1ccccc1` (stereo not shown), -51.9%.

Take `Brc1ccc(CNc2nc3ccccc3n2CCN2CCCCC2)cc1`: the “hERG current change (%, negative = inhibition) at 10uM” value is -62.7%.

For `CC(=O)NC12CC3CC(C1)CC(C(=O)Nc1nccs1)(C3)C2`, the “hERG current change (%, negative = inhibition) at 10uM” value is listed as 6.58%.

The values are drawn from article PMC4336329 (PLoS ONE, 2015).
